The target in this test is AMP-activated protein kinase, AMPK (Homo sapiens) (UniProt P54646+O43741+P54619+Q9UGJ0+Q9Y478+Q13131+Q9UGI9). Briefly: AMP-dependent Kinase enzyme assay. An in vitro enzyme assay that detects ADP turnover that is directly proportional to AMPK activity. This uses naive AMPK that is activated during the assay with MK-8722. It counts as functional. Particulars: 30 µM. Further details: scale not given: direction of the effect not stated beside the values.
`Cc1nc2n(n1)CC(NCc1ccc(Cl)c3cccnc13)CC2` (stereo not given): the Percent Effect is 9%.

`COC(=O)c1ccc(N(C(=O)c2cc(Cl)ccn2)C(C)C)c(C)c1`: the Percent Effect was -4.91%.

Take `CC(=O)N[C@@H]1CN(C(=O)c2cccc(C)c2)C[C@H]1O`: the Percent Effect is 8.23%.

Turning to `CC1(C)OC(=O)N(CCCC(=O)c2ccc(F)cc2)C1=O`, the Percent Effect was -8.28%.

`Cc1ccn(C)c(=O)c1NC(=O)N(C)Cc1cccc(OC(C)C)c1`: the Percent Effect was -92.7%.

For the molecule `CC(=O)N1CCc2nc(N(C)C)nc(NCCc3ccccc3)c2CC1`, the Percent Effect was 3.82%.

Regarding `CCCN1CCC(CC(=O)NCc2cc(O)ncn2)CC1`, the Percent Effect was -4.63%.

Regarding `Cc1ncsc1C(=O)OCCN1CCCc2ccccc21`, the Percent Effect was found to be 8.19%.

In the case of `CC1CN(C)CCN1C(=O)c1cccn1Cc1cccs1` (stereo not given), the Percent Effect was 3.93%.

As for `CN(C)C(C(=O)N1CCC(c2ncc[nH]2)CC1)c1ccc2c(c1)OCO2` (stereo not given), the Percent Effect stood at 1.17%.

Regarding `CC(C)(C)OC(=O)N[C@H]1CCN(c2cncc(Br)c2)C1`, the Percent Effect was 6.52%.

For the molecule `COc1ccccc1CCNC(=O)CNCC1CN(C)CCO1` (stereo not given), the Percent Effect is -4.87%.

Consider `COC(=O)c1ncccc1N1CCC(C(O)c2ccccc2)CC1` (stereo not given), for which the Percent Effect came out at 12.8%.

In the case of `Cc1ccc2[nH]c(CN(C)Cc3ccccc3C(=O)O)nc2c1`, the Percent Effect amounted to 4.71%.

Consider `Cc1ccc(C(C(=O)NC(C)(C)CN2CCCC2)N(C)C)cc1` (stereo not given), for which the Percent Effect is -22.5%.

On to `CN(Cc1ccccc1-n1cccn1)C[C@@H]1CCCN2CCCC[C@H]12`, for which the Percent Effect is -9.27%.

`CSCCC(NC(N)=O)C(=O)Nc1ccc(-n2cccn2)nc1` (stereo not given): the Percent Effect is -9.12%.

As to `Cc1cnn(CCCNC(=O)NCCC(=O)Nc2ccccc2)c1`, the Percent Effect is 11.1%.

As for `CC(c1nccs1)N(C)S(=O)(=O)NCc1ccccc1` (stereo not given), the Percent Effect was -1.57%.

Regarding `CCC(=O)c1cccc(S(=O)(=O)NC(C)C#N)c1` (stereo not given), the Percent Effect was -2.44%.

For the molecule `Cc1noc(C)c1C(=O)N1CCC(c2cc3cnccc3[nH]2)CC1`, the Percent Effect came out at 16.4%.

In the case of `CN1C(=O)[C@H]2CC[C@@H]1CN(C(=O)Nc1ccccc1C(F)(F)F)C2`, the Percent Effect is -0.892%.

Consider `COc1ncccc1CNCc1cnc(N2CCOCC2)nc1`, for which the Percent Effect is -1.53%.

Take `Cc1ccc(-c2noc(C3CCN3C(=O)c3ccc(=O)[nH]n3)n2)s1` (stereo not given): the Percent Effect is 19.2%.

As for `N#CC1(C(=O)N2C[C@H]3CC[C@@H]2CN(Cc2ccncc2)C3)CCOCC1`, the Percent Effect was -2.51%.

In the case of `Cc1nnc(N2CCc3cncnc3C2)c(C#N)c1C`, the Percent Effect is -187%.

With `Cc1cc(-c2n[nH]c3c2CN(S(=O)(=O)c2ccsc2)CC3)c(C)o1`, the Percent Effect amounted to 4.26%.

As to `c1cnc(N2CCC(c3nccn3CC3CC3)CC2)nc1`, the Percent Effect turned out to be 9.63%.

On to `CC(C)CN1CCC(NC(=O)N(C)Cc2csc3ccccc23)CC1`, for which the Percent Effect was 0.225%.

As to `Cc1csc(N2CCN(Cc3ccccn3)CC2)n1`, the Percent Effect was -1.61%.

On to `O=C(C1CCCO1)N1CCC(n2cc(-c3ccsc3)nn2)CC1` (stereo not given), for which the Percent Effect is 4.03%.

For `c1cn(Cc2ccc(N3CCCN(C4CCCC4)CC3)nc2)cn1`, the Percent Effect amounted to 11.7%.

In the case of `COCCOCC1CCN(C(=O)c2ccc3[nH]cnc3c2)C1` (stereo not given), the Percent Effect was -11.9%.

In the case of `Cc1nc2c(c(=O)[nH]1)CN(C(=O)CCC1CCCN(C)C1)C2` (stereo not given), the Percent Effect is 12%.

`Cn1cnnc1C1CCCN(c2nc3ccccc3o2)C1` (stereo not given): the Percent Effect is -1.42%.

As for `CC(C)(C)C(=O)N1CCCC1(C(=O)N1CCCC1)c1cnccn1` (stereo not given), the Percent Effect is -4.87%.

On to `Cc1cc(C(=O)NCCN2CCC(C)CC2)nn1C(C)(C)C`, for which the Percent Effect came to 5.48%.

Take `Cc1cc(C)n(CC2CCN(CC(O)CN3CCOCC3)CC2)n1` (stereo not given): the Percent Effect was -1.36%.

As for `Cc1cc(Br)ccc1C(=O)Nc1c(C(N)=O)n[nH]c1C`, the Percent Effect is 1.52%.

With `CCOc1cc(NC(=O)N2CCC3(CCOCC3)C2)ccc1C`, the Percent Effect was -0.853%.

The record behind these values is ChEMBL document CHEMBL3988442, “University of Dundee, Small-Polar-MMV Screening Library” (2021).
